Experimental data: PubChem BioAssay (Tox21)
Inconclusive results are not listed. The source made the active and inactive calls. Unless noted, the call rests on the fitted dose curve; in most records, active means well fitted curve in the direction sought with a large enough effect in the repeat runs; inconclusive means weak or mixed curves; inactive means no such curve, though single readings can be large; an effect the other way counts as inactive or inconclusive.

Key:
[1] = qHTS assay for small molecule agonists of the p53 signaling pathway (AID 651631; calls by dose curve; further: nearly all actives have a fitted effect of over 15% in size)
Method in brief: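 Agonist mode screen using a stably integrated beta-lactamase gene under p53 response elements in HCT-116 cells. Compound exposure lasts 16 h at 37 °C; fluorescence intensity is measured following 2 h FRET substrate loading.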

[2] = qHTS assay for small molecules that induce genotoxicity in human embryonic kidney cells expressing luciferase-tagged ATAD5 (AID 651632); further: nearly all actives have a fitted effect of over 15% in size
Method in brief: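 HEK293T cells carrying a luciferase reporter tagged to ATAD5 were exposed to compound or DMSO vehicle for 16 hr at 37C, 5% CO2. Amplite was added, and after 30 min at room temperature luciferase activity was read as a marker of ATAD5 induction.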

[3] = qHTS assay for small molecule agonists of the p53 signaling pathway - cell viability (AID 651633; calls by dose curve;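 further: p53RE-bla HCT reporter cells with a stable beta-lactamase p53 reporter; series mostly up to about 83 µM; nearly all actives have a fitted effect of over 30% in size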)
Method in brief: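 p53RE-bla cells, seeded at 4,000 per well and rested 5 h at 37 C/5% CO2, received compounds in DMSO for 16 h at 37 C. CellTiter-Glo was then added, and luminescence was read after 30 min at room temperature to gauge cytotoxicity.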

[4] = qHTS assay for small molecules that induce genotoxicity in human embryonic kidney cells expressing luciferase-tagged ATAD5 - cell viability (AID 651634; calls by dose curve; further: nearly all actives have a fitted effect of over 25% in size)
Method in brief: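 HEK293T cells expressing luciferase-tagged ATAD5 were exposed to compound or DMSO for 15.5 hr at 37C, 5% CO2. Viability was then read as live-cell protease activity by CellTiter-Fluor fluorescence after 30 min at 37C.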

[5] = qHTS assay for small molecule disruptors of the mitochondrial membrane potential - cell viability (AID 720634; calls by dose curve;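 further: human HepG2 liver cancer cells; series mostly up to about 83 µM; nearly all actives have a fitted effect of over 20% in size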)
Method in brief: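 HepG2 cells seeded overnight at 37 C, then exposed to compound or DMSO for 1 hr at 37 C, 5% CO2. m-MPI dye added, then CellTiter-Glo for 30 min at room temperature; viability read as ATP luminescence.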

[6] = qHTS assay for small molecule disruptors of the mitochondrial membrane potential (AID 720635)
Method in brief: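 HepG2 cells (2,000/well) attached overnight at 37C, then took compound for 1 hr at 37C, 5% CO2. Mito-MPS dye was added for 30 min; fluorescence was read at 490/535 nm (monomers) and 540/590 nm (aggregates).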

[7] = qHTS assay to test for compound auto fluorescence at 590 nm (red) in HepG2 cells (AID 720674)
Method in brief: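 Intrinsic compound fluorescence in the red window (Ex/Em 540/590 nm) is measured in attached HepG2 cells exposed for 1 hr, DMSO vehicle as baseline, benchmarked to Rose Bengal sodium.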

[8] = qHTS assay to test for compound auto fluorescence at 535 nm (green) in HepG2 cells (AID 720675)
[9] = qHTS assay to test for compound auto fluorescence at 460 nm (blue) in HEK293 cells (AID 720678)
Method in brief: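 Cells were seeded and left to adhere for 4-5 hr at 37C. Compounds were then pin-transferred. After an overnight incubation at 37C under 5% CO2, intrinsic fluorescence at 405/460 nm was measured and referenced to triamterene.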

[10] = qHTS assay to test for compound auto fluorescence at 535 nm (green) in HEK293 cells (AID 720680)
[11] = qHTS assay to test for compound auto fluorescence at 460 nm (blue) in HEK293 cell free culture (AID 720681)
Method in brief: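 Test compounds were pinned into cell-free culture medium (DMEM with 10% FBS) and fluorescence was read directly at Ex/Em 405/460 nm. Signals were expressed as fluorescence equivalents of triamterene, with DMSO vehicle as control.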

[12] = qHTS assay to test for compound auto fluorescence at 535 nm (green) in HEK293 cell free culture (AID 720682)
Method in brief: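 No cells present: wells hold DMEM supplemented with 10% FBS, into which compound or vehicle is pinned. Green emission is then recorded (485 nm excitation, 535 nm emission) and scaled to fluorescein.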

[13] = qHTS assay to test for compound auto fluorescence at 590 nm (red) in HEK293 cell free culture (AID 720683)
Method in brief: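 Tox21 10K library compounds were pinned into cell-free DMEM with 10% FBS and fluorescence was read at excitation 540 nm. Activity is expressed as Rose Bengal sodium equivalency.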

[14] = qHTS assay to test for compound auto fluorescence at 590 nm (red) in HepG2 cell free culture (AID 720684)
Method in brief: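 Red fluorescence (540 nm excitation, 590 nm emission) was measured after compound transfer into cell-free MEM supplemented with 10% FBS. Values are equivalencies against Rose Bengal sodium.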

[15] = qHTS assay to test for compound auto fluorescence at 460 nm (blue) in HepG2 cell free culture (AID 720685)
Method in brief: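 Compound (23 nL) or DMSO pinned into cell-free MEM with 10% FBS; blue fluorescence read at 405/460 nm excitation/emission, expressed as auto-fluorescence equivalency to triamterene.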

[16] = qHTS assay to test for compound auto fluorescence at 535 nm (green) in HepG2 cell free culture (AID 720686)
[17] = qHTS assay to test for compound auto fluorescence at 460 nm (blue) in HepG2 cells (AID 720687)
Method in brief: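 Cells (2,000/well in MEM with 10% FBS) attached overnight at 37 C, then were exposed to compound or DMSO for 1 hr at 37 C, 5% CO2. Fluorescence read at Ex/Em 405/460 nm, expressed as triamterene-equivalent signal.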

[18] = biological target: Glucocorticoid receptor (Homo sapiens) (UniProt P04150); experiment: qHTS assay to identify small molecule agonists of the glucocorticoid receptor (GR) signaling pathway (AID 720691; active means well fitted activation curve with a large enough effect in the signal ratio in the repeat runs, not every such curve was filed as active; the % refers to the signal ratio)
Method in brief: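 GR-bla HeLa cells (beta-lactamase reporter under glucocorticoid response element) were plated 4 h at 37 C/5% CO2, given compounds in DMSO, and incubated 18 h at 37 C. LiveBLAzer B/G FRET substrate was added for 2 h at room temperature, then fluorescence intensity read.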

[19] = biological target: Glucocorticoid receptor (Homo sapiens) (UniProt P04150); experiment: qHTS assay to identify small molecule antagonists of the glucocorticoid receptor (GR) signaling pathway (AID 720692; active means well fitted inhibition curve with a large enough effect in the signal ratio in the repeat runs, not every such curve was filed as active; the % refers to the signal ratio)
Method in brief: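 GR-bla HeLa cells (beta-lactamase reporter under glucocorticoid response element) were pre-plated 4 h at 37 C, treated with compounds plus 5 nM dexamethasone (final) for 18 h, then read by LiveBLAzer B/G FRET fluorescence after 2 h.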

[20] = qHTS assay to identify small molecule antagonists of the glucocorticoid receptor (GR) signaling pathway - cell viability counter screen (AID 720693); further: nearly all actives have a fitted effect of over 55% in size
[21] = qHTS assay for identifying genotoxic compounds that show differential cytotoxicity against isogenic chicken DT40 cell lines with known DNA damage response pathways - Rad54/Ku70 mutant cell line (AID 743015); further: nearly all actives have a fitted effect of over 60% in size
[22] = qHTS assay to identify small molecule antagonists of the androgen receptor (AR) signaling pathway - cell viability counter screen (AID 743033; further: nearly all actives have a fitted effect of over 45% in size)
[23] = qHTS assay to identify small molecule antagonists of the androgen receptor (AR) signaling pathway using the MDA cell line - cell viability counter screen (AID 743041; further: nearly all actives have a fitted effect of over 45% in size)
Method in brief: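 MDA-kb2 AR-luc human breast carcinoma cells (MMTV-luciferase, AR/GR responsive) were treated with compounds plus R1881 agonist for 16 h at 37 °C. Viability was read as CellTiter-Fluor fluorescence in the same wells as the reporter assay.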

[24] = qHTS assay to identify small molecule antagonists of the thyroid receptor (TR) signaling pathway - cell viability counter screen (AID 743064); further: nearly all actives have a fitted effect of over 50% in size
Method in brief: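 Rat GH3 pituitary tumor cells stably expressing two TR response elements driving luciferase were plated, rested 4 h, then dosed with library compounds and T3 (1 nM final). After 23.5 h at 37 °C, CellTiter-Fluor was added for 30 min and fluorescence recorded.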

[25] = qHTS assay to identify small molecule antagonists of the thyroid receptor (TR) signaling pathway (AID 743065); further: series mostly up to about 70 µM; nearly all actives have a fitted effect of over 55% in size
Method in brief: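 GH3.TRE-Luc rat pituitary cells carrying two TR response elements driving luciferase were plated for 4 h, given compound plus 1 nM T3 (final), and incubated 23.5 h at 37 C. ONE-Glo luminescence measured reporter inhibition; CellTiter-Fluor fluorescence tracked cytotoxicity.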

[26] = system: thyroid hormone receptor (rat, GH3 cells); experiment: qHTS assay to identify small molecule agonists of the thyroid receptor (TR) signaling pathway (AID 743066; calls by dose curve)
[27] = biological target: Estrogen receptor (Homo sapiens) (UniProt P03372); experiment: qHTS assay to identify small molecule antagonists of the estrogen receptor alpha (ER-alpha) signaling pathway (AID 743069; active means well fitted curve in the direction sought with a large enough effect in the signal ratio in the repeat runs, not every such curve was filed as active; the % refers to the signal ratio)
Method in brief: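 HEK293 cells stably carrying an ER-alpha-UAS-bla beta-lactamase reporter were pre-cultured overnight in 2% charcoal-stripped FBS medium. Test compounds in DMSO were added together with 17beta-estradiol for 18 hr at 37C. Read-out was fluorescence after 2 hr with LiveBLAzer B/G FRET substrate at room temperature.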

[28] = biological target: Estrogen receptor (Homo sapiens) (UniProt P03372); experiment: qHTS assay to identify small molecule agonists of the estrogen receptor alpha (ER-alpha) signaling pathway (AID 743075; calls by dose curve)
[29] = qHTS assay to identify small molecule antagonists of the estrogen receptor alpha (ER-alpha) signaling pathway using the BG1 cell line (AID 743080; calls by dose curve; further: series mostly up to about 70 µM; nearly all actives have a fitted effect of over 25% in size)
Method in brief: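 Antagonist mode: compounds in DMSO were pinned onto BG1-Luc-4E2 cells alongside 17beta-estradiol agonist, incubated 21.5 h, and ERE-driven luciferase measured with ONE-Glo. Cytotoxicity was multiplexed using CellTiter-Fluor fluorescence.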

[30] = qHTS assay to identify small molecule antagonists of the estrogen receptor alpha (ER-alpha) signaling pathway using the BG1 cell line - cell viability counter screen (AID 743081);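 further: compound given together with 17beta-estradiol as the ER stimulus; series mostly up to about 70 µM; nearly all actives have a fitted effect of over 45% in size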
[31] = biological target: Aromatase (Homo sapiens) (UniProt P11511); experiment: qHTS assay to identify aromatase inhibitors (AID 743083); further: series mostly up to about 70 µM; nearly all actives have a fitted effect of over 55% in size
[32] = qHTS assay to identify aromatase inhibitors - cell viability counter screen (AID 743084);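 further: cells stimulated with testosterone during compound exposure; nearly all actives have a fitted effect of over 55% in size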
[33] = biological target: Aryl hydrocarbon receptor (Homo sapiens) (UniProt P35869); experiment: qHTS assay to identify small molecule that activate the aryl hydrocarbon receptor (AhR) signaling pathway (AID 743085);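 further: HG2L7.5c1 human HepG2 liver cells with stably integrated DRE-driven firefly reporter; series mostly up to about 70 µM; nearly all actives have a fitted effect of over 15% in size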
Method in brief: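 Compounds were tested in HepG2 hepatocellular carcinoma cells harbouring a stably integrated luciferase gene under control of 20 DREs. Increased reporter signal after 24 h treatment at 37C was taken as AhR activation.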

[34] = qHTS assay to identify small molecule that activate the aryl hydrocarbon receptor (AhR) signaling pathway - cell viability counter screen (AID 743086);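 further: HepG2 liver cells carrying the AhR DRE luciferase reporter; series mostly up to about 70 µM; nearly all actives have a fitted effect of over 45% in size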
Method in brief: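 HepG2-AhR-luc (HG2L7.5c1) cells, 4000/well, were preincubated 5 h at 37C, exposed to compound in qHTS format for 24 hr at 37C, then given CellTiter-Fluor for 30 min; viability was read as fluorescence in the reporter wells.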

[35] = biological target: Peroxisome proliferator-activated receptor gamma (Homo sapiens) (UniProt P37231); experiment: qHTS assay to identify small molecule agonists of the peroxisome proliferator-activated receptor gamma (PPARg) signaling pathway (AID 743094; active means well fitted activation curve with a large enough effect in the signal ratio in the repeat runs, not every such curve was filed as active; the % refers to the signal ratio)
Method in brief: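 GeneBLAzer PPARg UAS-bla HEK293H cells carrying a stably integrated beta-lactamase reporter were pre-incubated 5 h at 37C, then exposed to compounds in DMSO for 17 h at 37C; LiveBLAzer B/G FRET substrate was added for 1 h at room temperature and fluorescence read.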

[36] = qHTS assay to identify small molecule antagonists of the estrogen related receptor (ERR) signaling pathway - cell viability counter screen (AID 1224818); further: potency means the concentration at half of the fitted maximal effect;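 further: viability measured after 17.5 h of compound exposure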
Method in brief: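 ERR reporter cells plated 6 h at 37 C/5% CO2, then compounds in DMSO pin-transferred and incubated 17.5 h at 37 C. Viability read as CellTiter-Fluor fluorescence after 30 min at 37 C.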

[37] = qHTS assay to identify small molecule antagonists of the estrogen related receptor (ERR) signaling pathway (AID 1224819; further: nearly all actives have a fitted effect of over 50% in size; further: potency means the concentration at half of the fitted maximal effect)
Method in brief: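 ERR reporter cells were plated at 2,000 cells/well and left 6 h at 37 C/5% CO2 before pin-tool transfer of compounds in DMSO. After 18 h at 37 C, One-Glo was added and luminescence was read 30 min later at room temperature.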

[38] = qHTS assay to identify small molecule agonists of the estrogen related receptor (ERR) signaling pathway (AID 1224820)
Method in brief: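 Quantitative HTS of the LOPAC library used NTP ERR reporter cells treated 18 h at 37 C. Signal is luminescence after One-Glo addition and a 30 min room-temperature incubation.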

[39] = system: estrogen-related receptor alpha (ERRalpha) with PGC-1alpha coactivator, human; experiment: qHTS assay to identify small molecule antagonists of the estrogen related receptor signaling pathway with the pleiotropic PPARgamma coactivator (PGC) (AID 1224821; calls by dose curve;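 further: series mostly up to about 46 µM; lower luminescence signal means antagonism of PGC/ERR signalling; nearly all actives have a fitted effect of over 50% in size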)
Method in brief: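 Quantitative HTS for antagonism: PGC/ERR cells received compounds after 6 h attachment and were incubated 18 h at 37 C, with luminescence (One-Glo) as the endpoint.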

[40] = qHTS assay to identify small molecule antagonists of the estrogen related receptor signaling pathway with the pleiotropic PPARgamma coactivator (PGC) cell viability counter screen (AID 1224822; further: potency means the concentration at half of the fitted maximal effect)
Method in brief: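 PGC/ERR cells were seeded at 2,000 cells/well, rested 6 h at 37 C/5% CO2, then given compounds in DMSO by pin tool and incubated 17.5 h at 37 C. Viability came from CellTiter-Fluor fluorescence after 30 min.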

[41] = qHTS assay to identify small molecule phospholipidosis (PLD) inducers (AID 1259344; active means well fitted curve in the direction sought with a large enough effect; an effect the other way counts as inactive or inconclusive)
Method in brief: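 HepG2 cells on collagen I, attached 4 h at 37 C, were co-treated with compound and LipidTOX Red dye for 24 h at 37 C, then fixed with paraformaldehyde plus Hoechst 33342 and imaged by high-content microscopy for phospholipid accumulation.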

[42] = qHTS assay to identify small molecule agonists of the estrogen related receptor signaling pathway with the pleiotropic PPARgamma coactivator (PGC) (AID 1224823)
Method in brief: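 Cell-based luciferase assay in the NTP-supplied PGC/ERR line, 2,000 cells/well; 18 h compound exposure at 37 C, luminescence after One-Glo.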

Measured: Potency

Sequence of Glucocorticoid receptor (Homo sapiens) (P04150 whole entry, looked up): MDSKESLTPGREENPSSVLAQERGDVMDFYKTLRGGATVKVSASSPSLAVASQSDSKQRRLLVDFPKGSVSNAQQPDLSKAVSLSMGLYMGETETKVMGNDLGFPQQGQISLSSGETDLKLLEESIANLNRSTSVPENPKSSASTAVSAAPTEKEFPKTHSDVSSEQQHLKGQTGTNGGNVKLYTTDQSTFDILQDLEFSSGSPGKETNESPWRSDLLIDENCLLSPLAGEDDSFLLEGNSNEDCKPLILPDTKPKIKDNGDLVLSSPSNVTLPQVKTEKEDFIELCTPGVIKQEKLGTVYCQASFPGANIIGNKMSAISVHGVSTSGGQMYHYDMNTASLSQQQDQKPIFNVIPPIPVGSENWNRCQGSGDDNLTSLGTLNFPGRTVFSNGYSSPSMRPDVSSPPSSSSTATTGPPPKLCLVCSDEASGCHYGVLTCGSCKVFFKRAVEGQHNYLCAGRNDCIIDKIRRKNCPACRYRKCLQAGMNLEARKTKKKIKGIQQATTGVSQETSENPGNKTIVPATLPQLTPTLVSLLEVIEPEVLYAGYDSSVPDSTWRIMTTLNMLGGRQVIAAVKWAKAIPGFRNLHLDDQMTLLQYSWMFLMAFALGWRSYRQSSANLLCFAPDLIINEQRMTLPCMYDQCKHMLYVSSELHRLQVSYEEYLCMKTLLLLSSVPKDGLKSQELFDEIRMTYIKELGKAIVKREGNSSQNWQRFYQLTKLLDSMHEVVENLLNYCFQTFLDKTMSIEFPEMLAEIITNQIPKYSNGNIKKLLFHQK
Sequence of Estrogen receptor (Homo sapiens) (P03372 whole entry, looked up): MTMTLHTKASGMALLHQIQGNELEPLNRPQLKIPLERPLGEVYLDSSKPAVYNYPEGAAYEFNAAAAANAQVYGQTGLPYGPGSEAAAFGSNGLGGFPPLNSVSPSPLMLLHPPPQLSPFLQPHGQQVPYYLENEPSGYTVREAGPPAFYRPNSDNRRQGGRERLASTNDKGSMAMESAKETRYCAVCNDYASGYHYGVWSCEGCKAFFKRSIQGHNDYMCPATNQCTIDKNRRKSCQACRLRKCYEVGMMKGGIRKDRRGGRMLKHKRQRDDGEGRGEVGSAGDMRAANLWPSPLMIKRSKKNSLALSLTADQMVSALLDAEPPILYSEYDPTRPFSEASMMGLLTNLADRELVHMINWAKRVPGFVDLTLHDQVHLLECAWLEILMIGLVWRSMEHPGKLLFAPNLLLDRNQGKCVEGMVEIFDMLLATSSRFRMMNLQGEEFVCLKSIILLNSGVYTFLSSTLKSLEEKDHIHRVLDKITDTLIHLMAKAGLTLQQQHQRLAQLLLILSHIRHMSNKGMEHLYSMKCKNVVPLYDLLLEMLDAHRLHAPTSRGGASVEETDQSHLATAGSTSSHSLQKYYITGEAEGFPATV
Sequence of Peroxisome proliferator-activated receptor gamma (Homo sapiens) (P37231 whole entry, looked up): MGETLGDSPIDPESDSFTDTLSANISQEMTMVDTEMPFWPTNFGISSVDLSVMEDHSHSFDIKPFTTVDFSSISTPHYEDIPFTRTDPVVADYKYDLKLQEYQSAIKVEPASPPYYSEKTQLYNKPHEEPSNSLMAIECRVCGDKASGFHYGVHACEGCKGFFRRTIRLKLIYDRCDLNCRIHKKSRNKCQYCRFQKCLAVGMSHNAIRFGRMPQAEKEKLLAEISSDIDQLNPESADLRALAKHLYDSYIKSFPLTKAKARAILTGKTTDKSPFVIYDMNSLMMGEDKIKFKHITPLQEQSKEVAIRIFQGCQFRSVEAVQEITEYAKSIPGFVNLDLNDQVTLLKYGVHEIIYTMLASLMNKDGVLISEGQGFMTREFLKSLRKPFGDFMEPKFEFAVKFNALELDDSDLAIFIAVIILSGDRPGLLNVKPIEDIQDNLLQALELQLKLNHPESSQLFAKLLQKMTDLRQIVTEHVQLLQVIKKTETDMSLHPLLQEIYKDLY
Sequence of Aromatase (Homo sapiens) (P11511 whole entry, looked up): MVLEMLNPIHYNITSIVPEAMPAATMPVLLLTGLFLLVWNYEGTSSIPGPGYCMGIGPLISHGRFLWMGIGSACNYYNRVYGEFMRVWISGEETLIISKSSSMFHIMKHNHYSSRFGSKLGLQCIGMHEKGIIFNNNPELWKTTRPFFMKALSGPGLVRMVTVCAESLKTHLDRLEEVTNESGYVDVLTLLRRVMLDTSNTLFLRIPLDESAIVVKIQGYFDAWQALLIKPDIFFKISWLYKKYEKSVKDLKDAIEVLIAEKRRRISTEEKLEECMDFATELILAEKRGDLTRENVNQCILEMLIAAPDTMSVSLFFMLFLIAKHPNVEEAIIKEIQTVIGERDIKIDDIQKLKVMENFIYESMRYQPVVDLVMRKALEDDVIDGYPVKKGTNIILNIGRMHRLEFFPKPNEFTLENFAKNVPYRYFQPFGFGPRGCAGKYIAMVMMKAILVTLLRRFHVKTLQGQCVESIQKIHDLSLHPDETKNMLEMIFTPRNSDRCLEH
Sequence of Aryl hydrocarbon receptor (Homo sapiens) (P35869 whole entry, looked up): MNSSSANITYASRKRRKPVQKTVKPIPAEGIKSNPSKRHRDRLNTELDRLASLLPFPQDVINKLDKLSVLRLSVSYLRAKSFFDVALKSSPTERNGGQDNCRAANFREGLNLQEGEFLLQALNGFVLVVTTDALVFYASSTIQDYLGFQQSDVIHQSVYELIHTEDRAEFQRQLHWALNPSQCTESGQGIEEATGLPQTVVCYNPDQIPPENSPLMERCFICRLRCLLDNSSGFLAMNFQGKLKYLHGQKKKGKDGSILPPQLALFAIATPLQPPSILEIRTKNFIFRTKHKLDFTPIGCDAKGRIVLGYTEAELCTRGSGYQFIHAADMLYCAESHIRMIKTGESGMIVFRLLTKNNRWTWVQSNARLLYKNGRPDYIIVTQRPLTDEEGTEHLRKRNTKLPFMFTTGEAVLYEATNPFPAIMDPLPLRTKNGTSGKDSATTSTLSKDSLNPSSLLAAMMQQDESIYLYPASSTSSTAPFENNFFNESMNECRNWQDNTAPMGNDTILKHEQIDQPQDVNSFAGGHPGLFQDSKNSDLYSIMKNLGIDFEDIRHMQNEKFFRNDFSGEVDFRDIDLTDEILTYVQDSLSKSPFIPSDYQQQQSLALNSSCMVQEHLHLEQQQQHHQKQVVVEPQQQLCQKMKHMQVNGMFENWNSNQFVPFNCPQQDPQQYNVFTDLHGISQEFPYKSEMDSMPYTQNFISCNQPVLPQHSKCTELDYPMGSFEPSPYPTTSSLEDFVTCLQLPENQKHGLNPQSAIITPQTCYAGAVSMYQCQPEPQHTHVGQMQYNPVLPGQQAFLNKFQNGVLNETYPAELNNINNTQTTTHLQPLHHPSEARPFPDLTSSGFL

CCCCc1ccc(C(=O)O)nc1
not listed: [42]
inactive: all other assays above

CNc1ccc2oc(C[C@H]3O[C@@]4(CC[C@H]3C)O[C@H]([C@H](C)C(=O)c3ccc[nH]3)[C@H](C)C[C@H]4C)nc2c1C(=O)O
inactive: [38] | [42]
active: [36] 10.6 µM | [37] 2.37 µM | [40] 9.44 µM

C[C@H](N)CN1CCc2ccc(Br)cc21
inactive: [36] | [37] | [39] | [40] | [42]
